An excerpt weighted towards active compounds, which were near 2.2% of everything screened.
Rce1 inhib: blocks yeast Ras-converting enzyme; AID 2563; yeast membranes, quenched prenylated peptide cleavage fluorescence; actives 0.27% (n = 290,000); calls only;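 active = fall in fluorescence gain of 50% or more versus controls, with final raw signal at or below 3038400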;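 note: plate controls were neutral control wells for no effect and wells lacking membranes for full effect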
NPR2 activator: GC-B (human) receptor activation. P20594. HEK293-GC-B cells, CNP EC30, cGMP TR-FRET; 0% at EC30 CNP, 100% saturating CNP. activation, % at 10 µM. actives 0.11% (n = 370,000). AID 1920062;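 active = activation at 10 µM reaching about 35% in either raw or pattern-adjusted values, limit read from the data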
PLC-gamma1 inh: PLC-gamma1 (human) inhibition, primary screen | actives 0.84% (n = 370,000) | P19174 | purified PLC-gamma1, fluorogenic substrate, fluorescence | inhibition, % at 12.2 µM | AID 720700; in the data active = inhibition above about 9.5%
Target sequence (P19174 whole entry, looked up): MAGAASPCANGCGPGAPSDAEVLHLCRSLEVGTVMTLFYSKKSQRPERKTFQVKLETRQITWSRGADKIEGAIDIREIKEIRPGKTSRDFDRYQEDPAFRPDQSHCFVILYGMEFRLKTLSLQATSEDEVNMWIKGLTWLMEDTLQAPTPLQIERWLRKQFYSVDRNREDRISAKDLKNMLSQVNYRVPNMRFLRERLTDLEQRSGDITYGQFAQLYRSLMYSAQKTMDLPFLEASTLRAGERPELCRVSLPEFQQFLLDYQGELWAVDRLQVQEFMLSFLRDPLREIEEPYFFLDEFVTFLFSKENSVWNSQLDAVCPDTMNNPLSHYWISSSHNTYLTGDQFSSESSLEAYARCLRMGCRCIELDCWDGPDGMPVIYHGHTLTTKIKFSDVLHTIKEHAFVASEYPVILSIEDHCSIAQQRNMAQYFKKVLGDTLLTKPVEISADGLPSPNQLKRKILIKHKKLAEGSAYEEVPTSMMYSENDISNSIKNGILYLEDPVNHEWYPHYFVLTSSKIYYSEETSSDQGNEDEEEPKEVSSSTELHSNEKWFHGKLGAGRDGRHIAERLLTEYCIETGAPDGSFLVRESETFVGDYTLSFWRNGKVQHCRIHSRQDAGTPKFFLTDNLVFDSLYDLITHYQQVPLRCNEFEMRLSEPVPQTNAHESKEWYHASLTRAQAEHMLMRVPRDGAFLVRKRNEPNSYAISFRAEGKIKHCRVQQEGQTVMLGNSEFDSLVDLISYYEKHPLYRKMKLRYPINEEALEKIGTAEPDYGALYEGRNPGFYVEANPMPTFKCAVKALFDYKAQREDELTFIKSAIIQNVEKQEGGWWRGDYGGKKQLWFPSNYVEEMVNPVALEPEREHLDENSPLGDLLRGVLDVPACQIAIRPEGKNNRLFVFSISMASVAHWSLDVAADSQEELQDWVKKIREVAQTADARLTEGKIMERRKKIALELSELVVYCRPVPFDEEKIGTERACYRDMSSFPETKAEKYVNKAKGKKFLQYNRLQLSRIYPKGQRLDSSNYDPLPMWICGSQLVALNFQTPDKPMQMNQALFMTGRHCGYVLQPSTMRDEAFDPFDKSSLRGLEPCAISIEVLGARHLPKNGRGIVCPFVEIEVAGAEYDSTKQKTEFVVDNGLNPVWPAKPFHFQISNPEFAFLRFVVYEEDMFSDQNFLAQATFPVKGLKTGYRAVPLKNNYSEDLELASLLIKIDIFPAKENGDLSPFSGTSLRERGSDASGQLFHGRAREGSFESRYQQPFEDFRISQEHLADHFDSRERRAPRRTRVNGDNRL
PLC-beta3 inh: PLC-beta3 (human) inhibition, primary screen; actives 0.18% (n = 370,000); inhibition, % at 12.2 µM; Q01970; Purified PLC-beta3, fluorogenic substrate, fluorescence; in the data active = inhibition above about 11%;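 note: 0% = median of compound wells on plate and 100% = full blocker control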
GC-A act: GC-A (human) enzyme activation; P16066; HEK293 GC-A cells, cGMP TR-FRET, EC30 ANP; 0% at EC30 ANP, 100% saturating ANP; activation, % at 10 µM; actives 0.14% (n = 370,000); AID 1671463; in the data active = activation above about 40%
M18AAP inhibitor: blocks P. falciparum M18 aspartyl aminopeptidase; recombinant PfM18AAP, H-Glu-NHMec fluorogenic cleavage; inhibition, % at 7.35 µM; actives 1.2% (n = 290,000);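 active = inhibition above the campaign mean inhibition over all tested compounds plus 3 SD, cut at about 28% in these data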;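 note: 0% = plate median of test compound wells and 100% = 2 mM ZnCl2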
The depositor's hits bear a star; i = inactive; x = no result shown; + = active, no number.

SMILES | Rce1 inhib | NPR2 activator | PLC-gamma1 inh | PLC-beta3 inh | GC-A act | M18AAP inhibitor
CCN(CC)CCNC(=O)c1cc2c(-c3cccc(OC)c3)nn(C)c2s1 | i | -19 | -250 | -375 | -61 | 6
Cc1ccc(O)c(Nc2nc(-c3ccccc3)nc3ccccc23)c1 | i | 2 | -22 | -37 | 3 | -8
S=c1[nH]nc(COc2ccccc2)n1/N=C/c1ccc(Cl)cc1Cl | i | -8 | 1 | -2 | -9 | 11
N#CC1=C2SCN(c3ccccc3)CN2C(=O)CC1c1cccs1 (stereo not given) | i | 3 | -9 | -14 | 7 | 37*
COc1cc(C(C[N+](=O)[O-])c2c(C)[nH]c3ccccc23)ccc1O (stereo not given) | i | -9 | -8 | -14 | 3 | 29*
COC(=O)[C@]12C[C@H](CC(=O)N3CCSCC3)C(=O)N(Cc3cccc4ccccc34)C1=C[C@H](C(C)C)O[C@@H]2C1CC1 | x | -9 | 1 | 4 | -21 | x
CCOC(=O)N(C)[C@H]1C[C@H]2c3[nH]c4cccc(-c5cccc(F)c5)c4c3CCN2C(=O)[C@H]1[C@H](C)O | x | 3 | -354 | -473 | -2 | x
COC(=O)[C@]12C[C@H](CC(=O)N3CCOCC3)C(=O)N(CCC3=CCCCC3)C1=C[C@H](C(C)C)O[C@@H]2C1CC1 | x | 1 | -1 | 4 | -3 | x
CC(=O)c1c(C)oc2ccc(NS(=O)(=O)c3ccc(O)c(C(=O)O)c3)cc12 | i | 8 | 11* | 4 | -2 | 21
CS(=O)(=O)c1ccc(NC(=O)c2cc3c(cc2Cl)N2CCCCCC2=NS3(=O)=O)cc1 | x | 1 | -7 | -13 | 1 | x
Cn1cc(Cl)c(C(=O)Nc2nc3ccc([N+](=O)[O-])cc3s2)n1 | x | -3 | -3 | 0 | 8 | 30*
C/C(=N\NC(=O)c1cc(-c2ccccc2)nc2ccccc12)c1ccc(Cl)cc1 | x | -7 | -7 | -8 | -4 | x
O=[N+]([O-])c1ccccc1N/N=C/c1cccc(O)c1O | i | -9 | 2 | 0 | -8 | 30*
O=C(CCCN1C(=O)/C(=C/c2cccs2)SC1=S)Nc1ccc(O)c(C(=O)O)c1 | x | x | x | x | x | 3
CCC(C)(C)n1nnnc1C(c1ccc2ncccc2c1)N1CCN(c2ccc(O)cc2)CC1 (stereo not given) | i | 2 | 0 | -3 | -2 | 31*
COc1ccccc1/C=C/C=N/NC(=O)CN1CCN(S(=O)(=O)c2ccc(C)cc2)CC1 | + | 2 | -1 | -9 | 2 | 1
CN(C)CCN(C(=O)c1ccc2ccccc2c1)c1nc2ccc(Br)cc2s1 | + | -4 | 4 | -7 | -4 | -2
Cc1sc2nc(CN3CCN(c4ccc(O)cc4)CC3)[nH]c(=O)c2c1C | i | 0 | -3 | -10 | -3 | 32*
CCOC(=O)c1ccccc1NC(=O)COC(=O)c1ccc(OCC(=O)N2CCOCC2)c(OCC)c1 | x | 35* | 3 | -3 | 24 | x
O=C(NC(=S)Nc1ccccc1[N+](=O)[O-])c1ccco1 | i | 0 | 1 | -1 | -1 | 1
COCCn1c(=O)c2ccccc2c2ccccc2c1=O | i | 0 | 3 | 2 | 2 | 5
COc1ccc(NS(=O)(=O)c2cccc(NC(=O)c3ccccn3)c2)cc1 | i | -4 | -2 | -8 | -9 | 10
CCOC(=O)Cc1cc(=O)n2[nH]c(C)c(-c3ccccc3)c2n1 | i | 43* | -64 | -73 | 36 | -1
CCOC(=O)[C@@H]1[C@H]2COc3ccc(Br)cc3[C@@H]2N2C(=O)N(c3cccc(Cl)c3)C(=O)[C@]12C | + | -9 | 3 | 2 | -6 | x
C=CCN(CC=C)CC(O)Cn1c2ccccc2c2ccccc21 (stereo not given) | i | -5 | 1 | 0 | -14 | -1
SMILES | Rce1 inhib | NPR2 activator | PLC-gamma1 inh | PLC-beta3 inh | GC-A act | M18AAP inhibitor
C/C(C=NNC(=O)c1cc(-c2ccc(Cl)cc2)n[nH]1)=C\c1ccccc1 | x | -1 | 1 | 1 | -7 | x
CCOc1cc(N2CCOCC2)c(OCC)cc1NC(=O)CN1CCc2ccccc2C1 | i | 6 | 8 | 11* | 12 | -1
O=C(C[C@@H]1C[C@@H]2c3cc(NS(=O)(=O)c4ccc(F)cc4)ccc3O[C@@H]2[C@H](CO)O1)NCc1ccc(Oc2ccccc2)cc1 | x | 0 | 9.6* | -3 | -5 | x
S=c1[nH]nc(-c2ccccc2)o1 | + | -4 | -7 | -10 | 7 | 6
O=C(Nc1nc2ccccc2s1)c1cccc(N2C(=O)CCC2=O)c1 | i | 0 | 2 | -10 | 44* | -3
CCOc1ccc(/C=N/n2cc(-c3ccccc3)[nH]c2=S)cc1 | i | -4 | -28 | -38 | 1 | 54*
COc1ccc(Nc2c3c(c(C#N)c4nc5ccccc5n24)CCC3)cc1 | i | 28 | -3 | -2 | 41* | 4
COc1cc([N+](=O)[O-])ccc1NC(=O)CSc1ccccn1 | i | x | x | x | x | -1
CCN(CC)CCCNC(=O)C1(N[C@@H](Cc2c[nH]c3ccccc23)C(=O)NCC(OC)OC)CCCCC1 | x | 1 | -2 | 1 | 0 | x
O=C(CSc1nc2ccccc2s1)Nc1ncccn1 | i | -5 | -8 | -13 | -1 | 0
COc1cc(C(c2c(C)[nH][nH]c2=O)c2c(C)[nH][nH]c2=O)cc(Cl)c1O | i | 2 | 0 | -3 | -2 | 26
Nc1[nH]c(C(=O)c2ccccc2)c(-c2cc(F)ccc2Br)c1C(=O)NCCc1c[nH]c2ccccc12 | x | 0 | -15 | -20 | -8 | x
CN1/C(=C\C=N\NC(=O)c2ccccc2Br)C(C)(C)c2ccccc21 | i | 2 | -5 | -9 | -1 | 31*
CN(C(=O)COC(=O)c1cc([N+](=O)[O-])ccc1Sc1ccccc1)C1CCS(=O)(=O)C1 (stereo not given) | + | -5 | -3 | 2 | 3 | 13
Cc1nn(-c2ccccc2)c(C)c1NC(=O)Cc1cccs1 | i | -7 | -1 | 0 | -1 | -7
Cc1cc(C)cc(C(=O)OCCCN(C)C2CN(Cc3cn(Cc4ccccc4Cl)nn3)S(=O)(=O)C2)c1 (stereo not given) | x | -5 | 2 | -2 | -4 | x
Clc1cccc(C2Nc3cccc4cccc(c34)N2)c1 | i | -2 | -9 | -13 | -12 | 32*
CCOc1ccc(N(CC(=O)NC2CCCC2)C(=O)CCC(=O)Nc2nc(C)cs2)cc1 | x | -7 | 1 | -3 | 2 | 7
CCOC(=O)Cc1nc(N2CCN(C=O)CC2)c2c(C)c(C(=O)OCC)sc2n1 | x | 4 | -13 | -17 | -1 | x
O=C1CCN(Cc2ccccc2)CCN1[C@H](CSc1ccccc1)Cc1ccccc1 | + | -1 | 1 | 4 | -2 | 5
Cc1ccc(S(=O)(=O)c2nnn3c2nc(N2CCOCC2)c2ccccc23)cc1 | i | 38* | 1 | -7 | 34 | -3

Compound activity (PubChem BioAssay)
